This is an account of results in PubChem BioAssay (NCATS).

Records with an inconclusive call do not appear. Activity calls are given as the source filed them. Unless noted, calls come from the whole dose curve.

Assay [1] concerns the target Bile acid receptor (Homo sapiens) (UniProt Q96RI1). The experiment in a line: qHTS assay for small molecule antagonists of farnesoid X receptor signaling (AID 588526). Note: % is set by controls: 0 for no effect and ±100 for the full control effect. Summed up:
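Antagonist mode: titrated compounds tested against chenodeoxycholic acid stimulation (normalized to 50 uM CDCA and DMSO) in GeneBLAzer HEK293T cells for 16 h. Beta-lactamase read by CCF4 fluorescence; IC50 from Hill fits.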
On the technique in general: Quantitative high-throughput screening tests each substance at several concentrations.

Assay [2] has the same target. The experiment in a line: qHTS assay for small molecule agonists of farnesoid X receptor signaling (AID 588527).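 Note: series mostly up to about 77 µM; 0% = vehicle basal and 100% = reference agonist.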 Particulars: HEK293T FXR-UAS-bla, beta-lactamase ratio, 16 h; activation: stronger effect = higher value. In a few lines: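 Quantitative HTS used FXR-UAS-bla HEK293T cells with 16 h compound incubation at 37 C. EC50 values came from concentration-response curves normalized to chenodeoxycholic acid.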

Assay [3] concerns the target Glucocorticoid receptor (Homo sapiens) (UniProt P04150). The assay is described as follows: qHTS assay for small molecule agonists of glucocorticoid receptor signaling (AID 588532; active = well fitted curve in the direction sought with a large enough effect in the signal ratio, with a control signal flat; the % refers to the signal ratio;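 note: 100% = dexamethasone at 0.1 µM and 0% = DMSO only wells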). The following applies: HeLa MMTV-bla, beta-lactamase ratio, agonist, 18 h; activation: stronger effect = higher value, percent of dexamethasone control, DMSO zero. In a few lines: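 HeLa GRE-bla reporter cells; 18 h compound exposure at 37 C; 2 h CCF4 loading at room temperature; fluorescence at 460 and 530 nm; EC50 by Hill equation.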

Assay [4] concerns the target Peroxisome proliferator-activated receptor delta (Homo sapiens) (UniProt Q03181). The experiment in a line: qHTS assay for small molecule agonists of peroxisome proliferator-activated receptor delta signaling (AID 588534).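 Note: 0% = DMSO basal wells and 100% = positive control agonist at 10 µM.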 In a few lines:
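Fluorescence from CCF4 substrate cleavage by beta-lactamase reporter, read 2 hrs at RT, measured agonist activity. Compounds were tested with 18 hrs exposure at 37 C. Concentration-response data fitted to Hill equation.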

Assay [5] deals with Vitamin D3 receptor (Homo sapiens) (UniProt P11473). The experiment in a line: qHTS assay for small molecule antagonists of vitamin D receptor signaling (AID 588541).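 Note: receptor activated by calcitriol during compound treatment; series mostly up to about 77 µM; % is set by controls: 0 for no effect and ±100 for the full control effect.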 Summed up:
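VDR-UAS-bla HEK293T cells in 2% charcoal-stripped FBS were stimulated with 1-alpha,25-dihydroxyvitamin D3 (3 nM final) plus compound for 16 h at 37 C. The beta-lactamase CCF4 readout was normalized to 50 nM agonist and DMSO, and Hill fits gave IC50.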

The target is the same in assay [6]. The assay is described as follows: qHTS assay for small molecule agonists of vitamin D receptor signaling (AID 588543).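 Note: 0% = DMSO basal and 100% = reference agonist control.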 Summed up: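 Reporter cells (HEK293T, VDR-UAS-bla) were seeded in medium with 2% charcoal-stripped serum and incubated 5 h, then compounds in concentration series were added for 16 h at 37 °C. Stimulation was scaled between DMSO basal and 50 nM 1α,25-dihydroxyvitamin D3.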

Assay [7] deals with Thyroid hormone receptor beta (Homo sapiens) (UniProt P10828). The assay is described as follows: qHTS assay for small molecule agonists of thyroid hormone receptor beta signaling (AID 588545). In a few lines: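 Cells (2500/well) were seeded, incubated 4 hrs at 37 C, dosed with a compound series, incubated 18 hrs, loaded with CCF4 dye for 2 hrs at RT, then read for fluorescence. Data were scaled between DMSO (0%) and 10 nM T3 (100%).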
Sequence of Thyroid hormone receptor beta (Homo sapiens) (P10828 whole entry, looked up): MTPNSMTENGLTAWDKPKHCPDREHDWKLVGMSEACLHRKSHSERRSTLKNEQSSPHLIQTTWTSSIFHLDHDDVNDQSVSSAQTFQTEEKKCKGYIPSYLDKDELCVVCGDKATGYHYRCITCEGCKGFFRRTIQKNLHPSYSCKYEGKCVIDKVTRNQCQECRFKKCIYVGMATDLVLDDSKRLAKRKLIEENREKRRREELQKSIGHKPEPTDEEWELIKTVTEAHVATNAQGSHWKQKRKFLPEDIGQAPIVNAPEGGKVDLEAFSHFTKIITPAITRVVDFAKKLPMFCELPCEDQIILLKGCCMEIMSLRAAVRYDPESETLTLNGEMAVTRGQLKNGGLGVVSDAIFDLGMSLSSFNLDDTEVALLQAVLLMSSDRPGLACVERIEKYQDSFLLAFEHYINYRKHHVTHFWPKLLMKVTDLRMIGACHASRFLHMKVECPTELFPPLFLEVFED

Assay [8] is described as follows: qHTS assay for small molecule antagonists of retinoid X receptor alpha signaling (AID 588546; active = well fitted inhibition curve with a large enough effect in the signal ratio, with a control signal flat, not every such curve was filed as active; the % refers to the signal ratio;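 note: cells stimulated with 9-cis-retinoic acid as agonist; % is set by controls: 0 for no effect and ±100 for the full control effect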). Particulars: HEK293T RXRa-UAS-bla, beta-lactamase ratio, antagonist mode; measured here: W530 green channel, cytotoxicity proxy. Summed up: (§1)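 Beta-lactamase reporter inhibition, read as CCF4 fluorescence ratio (ex 405, em 460/530 nm) after 2 h at RT. HEK293T UAS-bla cells, 2500/well, were stimulated with 9-cis-RA at 500 or 100 nM final alongside test compound for 18 h at 37 C.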

Assay [9] concerns the target Retinoic acid receptor RXR-alpha (Homo sapiens) (UniProt P19793). The assay is described as above. The following applies: HEK293T RXRa-UAS-bla, beta-lactamase ratio, antagonist mode. In a few lines: as §1
In assay [10] the target is Thyroid hormone receptor beta (Homo sapiens) (UniProt P10828). The assay is described as follows: qHTS assay for small molecule antagonists of thyroid hormone receptor beta signaling (AID 588547; active = well fitted inhibition curve with a large enough effect in the signal ratio, with a control signal flat, not every such curve was filed as active; the % refers to the signal ratio;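 note: cells stimulated with 0.4 nM T3 agonist during compound exposure; series mostly up to about 77 µM; % is set by controls: 0 for no effect and ±100 for the full control effect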). The following applies: TR-UAS-bla HEK293, beta-lactamase ratio, antagonist mode, 18 h. In a few lines: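 TR-UAS-bla GripTite HEK293 cells in 2% charcoal/dextran FBS medium; compounds 0.59 nM to 92 uM with T3 at 0.4nM final, 18 h at 37 C. Beta-lactamase read by CCF4 fluorescence (460/530 nm); Hill fits gave IC50 and efficacy.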

The nature of assay [11]: qHTS assay for small molecule agonists of the antioxidant response element (ARE) signaling pathway (AID 651741; active = well fitted activation curve with a large enough effect in the signal ratio; the % refers to the signal ratio; note: % of control where 0% means no effect). In a few lines:
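CellSensor ARE-bla HepG2 cells (2,000/well) carrying ARE-driven beta-lactamase, exposed 16 h at 37 C. LiveBLAzer B/G FRET substrate added for 2 h at room temperature; fluorescence intensity read.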

Assay [12] can be described thus: qHTS assay for small molecule activators of the nuclear factor-kappa B (NF-kB) signaling pathway (AID 651749; active = well fitted activation curve with a large enough effect in the signal ratio; the % refers to the signal ratio; note: series mostly up to about 77 µM; % of control where 0% means no effect). Particulars: NF-kB-bla ME-180 cells, beta-lactamase FRET ratio, 16 h; activation: stronger effect = higher value. In a few lines: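 NF-kB-bla ME-180 cells carrying a beta-lactamase reporter under an NF-kB response element, 2,000 cells/well, exposed to compound for 16 hr at 37C; FRET-based beta-lactamase fluorescence read-out of pathway activation.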

Assay [13] in a line: qHTS assay for environmental chemicals that activate the Aryl hydrocarbon Receptor (AhR) signaling pathway (AID 651777; active = well fitted curve in the direction sought with a large enough effect; an effect the other way counts as inactive or inconclusive; note: % of control where 0% means no effect; nearly all actives have a fitted effect of over 15% in size). Particulars: 1A2-DRE human hepatoma cells, luciferase, 24 h; activation: stronger effect = higher value. Summed up: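 Measured luciferase activity, read 30 min after One-Glo addition at room temperature, from human hepatoma cells bearing a dioxin response element–CYP1A2 promoter reporter and exposed to compound for 24 hr at 37 C.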

Assay [14] concerns the target Peroxisome proliferator-activated receptor alpha (Homo sapiens) (UniProt Q07869). The assay is described as follows: qHTS assay for small molecule agonists of the peroxisome proliferator-activated receptor alpha (PPARalpha) signaling pathway (AID 651778; active = well fitted curve in the direction sought with a large enough effect; an effect the other way counts as inactive or inconclusive; note: % of control where 0% means no effect). Particulars: PathHunter PPARalpha complementation, chemiluminescence, 6 h; max response: stronger effect = higher value. In a few lines: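 Enzyme-fragment complementation assay in which ligand-bound PPARalpha translocates and forms an active enzyme that generates chemiluminescence. Cells were plated overnight, exposed to compound for 6 hr at 37 C, and then given detection reagent for 60 min at room temperature.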

Assay [15] in a line: qHTS assay for small molecule agonists of the antioxidant response element (ARE) signaling pathway measured by Nrf2-dependant transcriptional activity (AID 720636; active = well fitted curve in the direction sought with a large enough effect in the repeat runs; an effect the other way counts as inactive or inconclusive;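 note: HepG2 cells with an ARE-driven luciferase reporter; % of control where 0% means no effect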). In a few lines: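 In HepG2 cells engineered with an Nrf2-responsive luciferase gene, ARE induction was quantified as luminescence after 16 hr compound treatment at 37 C.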
Assay [16] can be described thus: qHTS assay for small molecule agonists of the antioxidant response element (ARE) signaling pathway measured by Nrf2-dependant transcriptional activity - cell viability counter screen (AID 720653; active = well fitted curve in the direction sought with a large enough effect in the repeat runs; an effect the other way counts as inactive or inconclusive; note: % is set by controls: 0 for no effect and ±100 for the full control effect). Particulars: ARE-bla HepG2 viability, CellTiter-Glo ATP luminescence, 16 h; max response: stronger effect = lower value. Summed up: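 ARE-bla HepG2 cells treated with compounds for 16 h at 37C; this counter screen measures viability as intracellular ATP by CellTiter-Glo luminescence after 30 min at room temperature.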

A short description of assay [17]: qHTS assay for cell viability of HEK293 cells (AID 743288; active = well fitted curve in the direction sought with a large enough effect; an effect the other way counts as inactive or inconclusive; note: % is set by controls: 0 for no effect and ±100 for the full control effect; nearly all actives have a fitted effect of over 50% in size). The following applies: ATP luminescence (CellTiter-Glo), 18 h; max response: stronger effect = lower value. In a few lines:
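HEK293 parental, 2,000 cells/well; ≥5 h pre-incubation 37 C; pintool compound addition; 18 h, 37 C; CellTiter-Glo 30 min RT; luminescence read.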

Assay [18] can be described thus: qHTS assay for cell viability of the p53RE-bla HCT-116 cell line (AID 743292; active = well fitted curve in the direction sought with a large enough effect; an effect the other way counts as inactive or inconclusive; note: % is set by controls: 0 for no effect and ±100 for the full control effect; nearly all actives have a fitted effect of over 55% in size). Summed up: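 Intracellular ATP of p53RE-bla HCT-116 cells measured by luciferase luminescence following 16 h compound incubation at 37 C; DMSO-only wells served as vehicle controls.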
Assay [19] deals with Nuclear receptor subfamily 1 group I member 2 (Rattus norvegicus) (UniProt Q9R1A7). The experiment in a line: qHTS assay for small molecule activators of the rat pregnane X receptor (rPXR) signaling pathway (AID 651751; call rule not given here; note: 0% is about no effect). Particulars: rPXR reporter cells, luciferase (One-Glo), 24 h.
Sequence of Nuclear receptor subfamily 1 group I member 2 (Rattus norvegicus) (Q9R1A7 whole entry, looked up): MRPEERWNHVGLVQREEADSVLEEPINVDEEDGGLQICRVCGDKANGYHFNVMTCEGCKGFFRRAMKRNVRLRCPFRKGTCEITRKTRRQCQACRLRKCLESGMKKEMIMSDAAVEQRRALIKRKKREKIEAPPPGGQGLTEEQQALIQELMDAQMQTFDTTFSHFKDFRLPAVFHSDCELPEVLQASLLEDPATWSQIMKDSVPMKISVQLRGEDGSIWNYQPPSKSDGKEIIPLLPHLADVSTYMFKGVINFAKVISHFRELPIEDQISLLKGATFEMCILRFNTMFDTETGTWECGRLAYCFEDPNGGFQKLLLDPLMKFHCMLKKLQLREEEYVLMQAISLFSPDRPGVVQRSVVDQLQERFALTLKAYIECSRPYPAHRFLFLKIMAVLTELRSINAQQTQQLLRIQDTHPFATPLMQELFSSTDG
Assay [20] is described as follows: qHTS assay for small molecule activators of the p53 signaling pathway (AID 651743; active = well fitted activation curve with a large enough effect in the signal ratio, not every such curve was filed as active; the % refers to the signal ratio; note: series mostly up to about 92 µM; % of control where 0% means no effect). Particulars: HCT-116 p53RE-bla, beta-lactamase FRET ratio, 16 h; activation: stronger effect = higher value. Summed up:
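p53RE-bla HCT-116 cells carrying a beta-lactamase reporter under p53 response elements were exposed to compounds for 16 hours at 37 C. Reporter activity read as fluorescence after 2 hours at room temperature with LiveBLAzer B/G FRET substrate.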

Sequence of Peroxisome proliferator-activated receptor delta (Homo sapiens) (Q03181 whole entry, looked up): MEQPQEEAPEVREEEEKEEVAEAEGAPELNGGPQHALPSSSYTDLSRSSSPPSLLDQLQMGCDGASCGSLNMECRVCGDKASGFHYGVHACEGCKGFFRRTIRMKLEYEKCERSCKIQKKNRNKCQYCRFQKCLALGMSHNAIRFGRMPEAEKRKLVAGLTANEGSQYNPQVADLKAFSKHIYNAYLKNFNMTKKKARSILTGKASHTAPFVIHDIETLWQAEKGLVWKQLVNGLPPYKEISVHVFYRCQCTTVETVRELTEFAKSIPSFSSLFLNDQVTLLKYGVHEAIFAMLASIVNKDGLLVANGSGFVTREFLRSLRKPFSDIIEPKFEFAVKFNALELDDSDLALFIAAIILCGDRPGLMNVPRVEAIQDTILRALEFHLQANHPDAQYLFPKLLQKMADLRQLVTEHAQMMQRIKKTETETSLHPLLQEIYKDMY
Sequence of Bile acid receptor (Homo sapiens) (Q96RI1 whole entry, looked up): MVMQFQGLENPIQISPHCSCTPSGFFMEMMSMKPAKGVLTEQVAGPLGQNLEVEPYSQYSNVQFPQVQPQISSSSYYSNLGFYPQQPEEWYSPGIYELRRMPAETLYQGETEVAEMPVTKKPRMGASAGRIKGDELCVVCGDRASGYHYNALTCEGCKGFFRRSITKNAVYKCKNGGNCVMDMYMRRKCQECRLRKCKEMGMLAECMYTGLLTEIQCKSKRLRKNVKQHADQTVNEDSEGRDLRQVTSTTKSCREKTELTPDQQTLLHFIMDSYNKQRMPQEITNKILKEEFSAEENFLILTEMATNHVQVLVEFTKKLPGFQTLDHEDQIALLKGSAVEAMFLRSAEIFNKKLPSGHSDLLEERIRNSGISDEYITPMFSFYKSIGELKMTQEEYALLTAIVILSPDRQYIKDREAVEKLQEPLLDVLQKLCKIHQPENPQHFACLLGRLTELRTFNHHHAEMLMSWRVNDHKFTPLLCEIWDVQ
Sequence of Retinoic acid receptor RXR-alpha (Homo sapiens) (P19793 whole entry, looked up): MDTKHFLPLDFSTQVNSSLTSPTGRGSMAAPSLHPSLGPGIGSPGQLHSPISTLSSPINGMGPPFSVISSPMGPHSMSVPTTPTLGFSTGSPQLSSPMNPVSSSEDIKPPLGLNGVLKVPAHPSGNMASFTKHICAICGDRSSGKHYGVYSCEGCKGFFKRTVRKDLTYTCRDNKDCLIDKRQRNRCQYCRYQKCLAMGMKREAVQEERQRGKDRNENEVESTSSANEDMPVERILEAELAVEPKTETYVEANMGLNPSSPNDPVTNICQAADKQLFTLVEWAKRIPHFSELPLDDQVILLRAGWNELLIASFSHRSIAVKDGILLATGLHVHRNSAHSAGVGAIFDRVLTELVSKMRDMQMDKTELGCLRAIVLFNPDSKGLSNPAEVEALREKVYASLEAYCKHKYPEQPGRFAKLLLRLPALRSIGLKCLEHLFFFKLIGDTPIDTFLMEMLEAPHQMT
Sequence of Peroxisome proliferator-activated receptor alpha (Homo sapiens) (Q07869 whole entry, looked up, the tested form may be a part): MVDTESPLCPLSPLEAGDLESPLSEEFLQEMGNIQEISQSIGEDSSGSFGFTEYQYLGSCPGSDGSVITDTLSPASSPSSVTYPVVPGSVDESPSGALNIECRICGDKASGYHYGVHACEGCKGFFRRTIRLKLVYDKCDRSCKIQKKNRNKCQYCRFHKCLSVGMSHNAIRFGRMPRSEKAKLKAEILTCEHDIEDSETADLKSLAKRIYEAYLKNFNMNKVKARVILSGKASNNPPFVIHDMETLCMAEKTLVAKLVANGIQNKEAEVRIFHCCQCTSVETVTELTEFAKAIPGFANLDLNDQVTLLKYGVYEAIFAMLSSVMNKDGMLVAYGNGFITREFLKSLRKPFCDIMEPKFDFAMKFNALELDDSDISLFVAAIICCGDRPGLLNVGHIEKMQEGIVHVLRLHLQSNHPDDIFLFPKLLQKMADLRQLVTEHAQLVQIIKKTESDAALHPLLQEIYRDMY
Sequence of Vitamin D3 receptor (Homo sapiens) (P11473 whole entry, looked up): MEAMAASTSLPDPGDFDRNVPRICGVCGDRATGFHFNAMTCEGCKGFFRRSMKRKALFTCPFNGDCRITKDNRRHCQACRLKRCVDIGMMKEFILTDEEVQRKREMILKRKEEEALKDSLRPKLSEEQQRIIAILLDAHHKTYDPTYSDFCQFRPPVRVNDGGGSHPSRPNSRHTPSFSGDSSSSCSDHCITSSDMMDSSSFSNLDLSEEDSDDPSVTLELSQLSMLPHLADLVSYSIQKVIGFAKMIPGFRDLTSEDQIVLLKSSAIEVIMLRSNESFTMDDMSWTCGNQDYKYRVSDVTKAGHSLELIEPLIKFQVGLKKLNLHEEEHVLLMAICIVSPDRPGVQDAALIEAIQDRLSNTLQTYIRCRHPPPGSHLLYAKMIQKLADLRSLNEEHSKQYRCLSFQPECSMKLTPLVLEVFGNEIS
Sequence of Glucocorticoid receptor (Homo sapiens) (P04150 whole entry, looked up): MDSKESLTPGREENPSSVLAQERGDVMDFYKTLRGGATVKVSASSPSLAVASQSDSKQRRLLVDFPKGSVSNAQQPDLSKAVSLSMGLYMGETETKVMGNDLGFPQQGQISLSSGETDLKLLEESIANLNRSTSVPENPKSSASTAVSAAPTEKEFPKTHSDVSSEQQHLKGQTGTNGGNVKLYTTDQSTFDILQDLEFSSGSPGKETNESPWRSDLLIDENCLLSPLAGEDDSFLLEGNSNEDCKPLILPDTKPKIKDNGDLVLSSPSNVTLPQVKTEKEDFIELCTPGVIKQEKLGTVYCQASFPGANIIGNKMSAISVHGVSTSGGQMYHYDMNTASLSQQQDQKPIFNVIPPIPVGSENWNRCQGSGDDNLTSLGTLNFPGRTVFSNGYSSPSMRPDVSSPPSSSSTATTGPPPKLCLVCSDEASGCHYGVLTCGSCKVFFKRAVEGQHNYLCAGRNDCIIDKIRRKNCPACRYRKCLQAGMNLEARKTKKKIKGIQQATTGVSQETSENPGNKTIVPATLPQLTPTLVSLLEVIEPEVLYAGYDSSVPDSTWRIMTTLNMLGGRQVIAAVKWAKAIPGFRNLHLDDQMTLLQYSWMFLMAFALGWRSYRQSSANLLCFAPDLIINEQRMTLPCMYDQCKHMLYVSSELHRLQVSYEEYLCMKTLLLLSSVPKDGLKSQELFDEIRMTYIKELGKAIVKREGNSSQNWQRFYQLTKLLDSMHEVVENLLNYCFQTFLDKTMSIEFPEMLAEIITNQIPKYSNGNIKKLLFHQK

`COc1nn(C(=O)NS(=O)(=O)c2ccccc2OC(F)(F)F)c(=O)n1C`: the Potency result in assay [1], in assay [5], in assay [7], in [11], in assay [15] and in assay [18] was “inactive” throughout. For the same molecule, the activation in assay [2] is 1.22% (inactive); in assay [3], -3.65% (inactive); in [12], -2.5% (inactive); in assay [13], 1.39% (inactive). Moreover, the molecule was classed as inactive in assay [4] and in assay [6]. Besides, the max response in assay [8] was -2.65%; in [9] it was -13.4% (inactive); in [14], -1.08% (inactive); in [16] it was 3.81% (inactive); in [17], -3.61% (inactive); in [19], 1.31% (inactive). Besides, the activity change % (negative = inhibition) in [10] was 8.96% (inactive).

Turning to `CC(C)COP(=O)(OCC(C)C)OCC(C)C`, the Potency entry in assay [1], in assay [5], in assay [7], in assay [15] and in assay [18] was “inactive” throughout. For the same molecule, the activation in assay [2] was 4.76% (inactive); in assay [20], -2.4% (inactive); in [12] it was -3.3% (inactive); in assay [13], -1.96% (inactive). The molecule was classed as inactive in assay [4]. Further, the max response was -13.9% in assay [8]; 3.45% (inactive) in [9]; -1.01% (inactive) in assay [14]; -13.2% (inactive) in assay [16]; -10% (inactive) in assay [17]; -5.22% (inactive) in assay [19]. Besides, the activity change % (negative = inhibition) in assay [10] was -6.4% (inactive).

Turning to `CCCCNS(=O)(=O)c1ccccc1`, the activation in assay [2] was 2.61% (inactive).

`CN(C)CCOCCN(C)C`: in [2], the activation is -0.638% (inactive).

Turning to `CC1(C(=O)Nc2ccc(O)c(Cl)c2Cl)CCCCC1`, the Potency entry in [1], in assay [5], in [7] and in assay [18] was “inactive” each time. The call in assay [4] and in assay [6] was inactive. Further, the max response is -23.6% in assay [8]; -4.55% (inactive) in assay [9]; 3.06% (inactive) in [14]; 4.3% (inactive) in assay [16]; -8.66% (inactive) in [17]; 1.26% (inactive) in assay [19]. The activity change % (negative = inhibition) in [10] is 15.7% (inactive). The activation in assay [20] was 0.119% (inactive); in [12] it was 0.744% (inactive); in assay [13] it was 0.158% (inactive).

Take `Cn1c(=O)[nH]c(=O)n(C2CCCCC2)c1=O`: the activation in [2] was 2.64% (inactive).

As for `CS(=O)(=O)NC(=O)c1cc(Oc2ccc(C(F)(F)F)cc2Cl)ccc1[N+](=O)[O-]`, the Potency result in [1], in [5], in assay [7] and in assay [18] was “inactive” in each case. In addition, the activation in assay [2] was -9.24% (inactive); in assay [20] it was -3.62% (inactive); in assay [13], 0.872% (inactive). The outcome in [6] was inactive. In addition, the max response is -6.47% in assay [8]; -2.59% (inactive) in assay [14]; -2.76% (inactive) in assay [16]; -3.04% (inactive) in assay [17]; -4.18% (inactive) in assay [19]. Further, the activity change % (negative = inhibition) in assay [10] is -8.1% (inactive).

For the molecule `Cc1ccc(O)c(N)c1`, the activation in assay [2] is -0.664% (inactive).

Consider `COC(=O)c1ccccc1S(=O)(=O)NC(=O)Nc1nc(C)nc(OC)n1`, for which the Potency result in [1], in assay [5], in assay [7] and in assay [15] was “inactive” in each case. For the same molecule, the activation in assay [2] was -2.54% (inactive); in assay [20] it was 6.08% (inactive); in assay [13] it was -1.13% (inactive). The molecule was classed as inactive in assay [4] and in [6]. Further, the max response in assay [8] is -10.3%; in [9] it was 25.6% (inactive); in [14], 5.99% (inactive); in assay [16], 13.7% (inactive); in assay [17], 9.36% (inactive); in assay [19] it was -8.23% (inactive).
